From ChEMBL document CHEMBL4513216, “Probing the Open Global Health Chemical Diversity Library for Multistage-Active Starting Points for Next-Generation Antimalarials” (ACS Infect Dis, 2020) come the findings set out here.

Hit rate of the full screen: of about 69,000 compounds, about 8,600 (12%) showed an effect of 50% or more. The entries come from a sample that favours strong results as a whole.

The experiment concerns Plasmodium berghei. As to the kind of experiment: Screen against P. berghei liver stage (PbLuc), transformed with Luciferase, at 10uM. It counts as functional, HepG2. Conditions: tested at 10 uM.
With `CS(=O)(=O)c1snnc1C1CCN(Cc2cccnc2)CC1`, the INHIBITION stood at 48.6%.

For `CCCC(O)CN1CCC(=O)N(CCOC)Cc2cc3c(cc21)OCO3` (stereo unspecified), the INHIBITION was determined as 22.2%.

As for `CS(=O)(=O)NC1CCCN(C(=O)NCc2ccccc2Cl)C1` (stereo unspecified), the INHIBITION is recorded as 25.4%.

For the compound `COc1ccc(S(=O)(=O)N2CCc3ccc(F)cc32)cc1C(=O)O`, the INHIBITION is 15.3%.

For the compound `c1cncc(-c2ncnc3c2CCN(Cc2cccs2)CC3)c1`, the INHIBITION stood at -49.8%.

In the case of `CC(C)C(=O)N1CCCC2(CC(C(=O)NCc3cccnc3)=NO2)C1` (stereo unspecified), the INHIBITION is on record as 8.67%.

On to `O=C(CN1CCCC1)N1CCCC(CNS(=O)(=O)Cc2ccccc2)C1` (stereo unspecified), for which the INHIBITION is listed as 51.3%.

Regarding `Cc1cc(CNC(=O)NCCCC(=O)N2CCc3ccccc32)no1`, the INHIBITION turned out to be 45.4%.

On to `CCN1CC(C(=O)NCc2noc(Cc3ccccc3)n2)CCC1=O` (stereo unspecified), for which the INHIBITION is on record as 17.6%.

In the case of `O=S1(=O)CCC(CNc2cc(-c3ccccc3)nc3ccnn23)C1` (stereo unspecified), the INHIBITION turned out to be 93.6%.

For the compound `CC(=O)N1CCOC(c2cncc(CCC(=O)N(C)C)n2)C1` (stereo unspecified), the INHIBITION is listed as -6.73%.

As to `O=C(CNCCn1cccn1)NCC1(c2ccccc2)CC1`, the INHIBITION is 8.48%.

As to `CS(=O)(=O)NCCCN1CCCC1c1ccsc1` (stereo unspecified), the INHIBITION amounted to -5.25%.

On to `CC(=O)CSc1nc2c(cnn2CCO)c(=O)[nH]1`, for which the INHIBITION is -8.41%.

For `Cc1nc(CN2CCOC3(CCCC3)C2)no1`, the INHIBITION is 42.5%.

For the compound `c1ccc(OC2C[C@@H]3CN(Cc4cnccn4)C[C@@H]3C2)cc1` (stereo partly specified), the INHIBITION stood at -15.3%.

On to `COCC1CC2(CCN(Cc3nccs3)CC2)CN1Cc1ccccn1` (stereo unspecified), for which the INHIBITION was 71.1%.

Take `COc1ccc(C(C)NCc2cccs2)cc1Cn1cccn1` (stereo unspecified): the INHIBITION is 10.6%.

As to `c1cc(CN2CCC3(CC2)COC(COCC2CC2)C3)cs1` (stereo unspecified), the INHIBITION was 19.8%.

`Cc1cnc(N(C)Cc2cnc3ccccc3n2)nc1N(C)C`: the INHIBITION amounted to 46.4%.

`CC(C)(C)NC(=O)Cn1c(=O)n(Cc2ccco2)c2ncccc21`: the INHIBITION was determined as 61.9%.

Take `CCOc1ccc(NC(=O)N(CCC#N)Cc2ccccn2)cc1F`: the INHIBITION stood at -1.95%.

Regarding `CCN(C(=O)c1ccc2nnc(C3CCN(S(C)(=O)=O)C3)n2c1)C(C)C` (stereo unspecified), the INHIBITION amounted to 33.1%.

On to `CCCc1cc(C(=O)N2C[C@H](O)[C@@H](N3CCCC3)C2)ccn1`, for which the INHIBITION stood at 55.2%.

In the case of `CC(=O)N1CCC2(CC1)c1ncc(-c3ccccc3)n1CCN2C(C)=O`, the INHIBITION was -15.3%.

`Cc1c(NCc2cccnc2)cccc1C(=O)N1CCC(N(C)C)C1` (stereo unspecified): the INHIBITION is listed as 24.4%.

As for `Cn1nnc2c1CCN(S(C)(=O)=O)C2COCC1CC1` (stereo unspecified), the INHIBITION was 57.1%.

Turning to `CC(C)Oc1ncc(C(=O)N2CCC(N(C)C)CC2)cc1Cl`, the INHIBITION was determined as 26.6%.

As to `COc1ccc(CNc2c(C)nn(C(C)C)c2C)cc1`, the INHIBITION is on record as 69.3%.

As for `O=C(C(CNCc1cccs1)c1ccccc1)N1CCOCC1` (stereo unspecified), the INHIBITION is on record as 5.85%.

`CO[C@H]1CN(S(=O)(=O)c2ccc(F)cc2)C[C@@]12CCCO2`: the INHIBITION stood at -23.4%.

As for `CCN1CCC2(C=C(C(=O)N(C)C)c3ccccc32)CC1`, the INHIBITION is recorded as 41.2%.

Regarding `Cn1ccnc1CN1CCC(F)(F)C2(CCN(c3cnccn3)C2)C1` (stereo unspecified), the INHIBITION stood at -38.9%.

In the case of `Cc1nccn1CCCN1CCCC(c2nccn2C)C1` (stereo unspecified), the INHIBITION is given as 34.2%.

With `CCC(C#N)NC(=O)c1sccc1OC` (stereo unspecified), the INHIBITION is 26.4%.

For `Cc1nc(C)n(CC2CN(Cc3nc4ccccc4n3C)CCO2)n1` (stereo unspecified), the INHIBITION came out at 22.3%.

Take `CS(=O)(=O)c1ccc2c(c1)N(C(=O)Cc1cccc(F)c1)CCC2`: the INHIBITION turned out to be 30.9%.

Consider `N#Cc1cccc(OCCN2CCn3c(nnc3C3CC3)C2)c1`, for which the INHIBITION is listed as -1.14%.

Take `CCC[C@@H]1CN(c2ncnc3sccc23)C[C@H]1C(=O)O`: the INHIBITION turned out to be -7.98%.

For the compound `Nc1ncnc2[nH]c(N3CCCCC3)nc12`, the INHIBITION is recorded as 4.12%.

Regarding `Cn1cnc(S(=O)(=O)N2CC3(CCN(Cc4ccncc4)C3)C2)c1`, the INHIBITION is 21.3%.

Consider `Cc1nnc(CN(C)CC2CCCCC2)o1`, for which the INHIBITION is 27.5%.

Turning to `c1cnc(N2CCO[C@H]3CN(CC4CCC4)C[C@H]32)cn1`, the INHIBITION was found to be 62%.

Turning to `CN(Cc1cccc(F)c1)C(=O)CN1CCCC1CCc1ccccc1` (stereo unspecified), the INHIBITION amounted to 5.14%.

For the compound `CCc1nc2ccccc2n1C(CC)C(=O)N(C)Cc1noc(C)n1` (stereo unspecified), the INHIBITION amounted to 31.1%.

As for `Nc1cccnc1N1CCCCCC1`, the INHIBITION is given as -12.1%.

As for `COc1cccc(CNCc2ccnc(N3CCOCC3)c2)c1OC`, the INHIBITION is listed as 50.5%.

On to `COCC(=O)N1CCCCC1c1ccnc(Nc2cnccn2)n1` (stereo unspecified), for which the INHIBITION was determined as -26.2%.

For the compound `CN(C)c1nc(N2CCCC2)nc2c1CCN(C(=O)c1ccco1)CC2`, the INHIBITION is on record as 28.2%.

In the case of `Cc1nonc1OCCNC(=O)COc1ccc(Cl)cc1Cl`, the INHIBITION is 7.38%.

As for `CSc1ccccc1C(=O)N1CCOC(CCN(C)C)C1` (stereo unspecified), the INHIBITION came out at 12.1%.

On to `Cc1ccc(N2CC3(COCCN(Cc4nccs4)C3)OCC2=O)s1` (stereo unspecified), for which the INHIBITION is -17%.

Turning to `CS(=O)(=O)N1CCOCC2(CN(Cc3nccs3)CCO2)C1` (stereo unspecified), the INHIBITION stood at 45.2%.

For the compound `Cc1cccnc1NC(=O)NCc1cccnc1OC(C)C`, the INHIBITION is on record as 19.4%.

In the case of `O=C(Nc1cc(F)ccc1OCC1CCCO1)N1CCCC1` (stereo unspecified), the INHIBITION was determined as 17.8%.

`Cc1ccc(S(=O)(=O)N2CCCC(c3n[nH]cc3C(=O)N(C)C)C2)cc1` (stereo unspecified): the INHIBITION was 11.8%.

For `Cc1cc(C)n(CC2CN(Cc3cnc(C)s3)CCO2)n1` (stereo unspecified), the INHIBITION is recorded as 28.8%.

Consider `Cc1sc(Br)cc1S(=O)(=O)NCCN`, for which the INHIBITION amounted to 45%.

With `O=C(c1ccncc1)N1CCC2(CCCN(c3ncc(F)cn3)C2)C1` (stereo unspecified), the INHIBITION is 40.3%.

Turning to `O=C(O)c1c(-c2ccncc2)ncc2c1CCN(C1CCOC1)C2` (stereo unspecified), the INHIBITION came to -12.4%.

Take `CS(=O)(=O)NCc1noc2c1CN(C(=O)C1CC1)CC2`: the INHIBITION is listed as 30.3%.

In the case of `CC(CN(C)C(=O)c1cn(C)nc1-c1ccc(F)cc1F)C(=O)O` (stereo unspecified), the INHIBITION came out at 24.4%.

Consider `COc1ncc(CN2CCCC2c2[nH]ncc2C(=O)N(C)C)cn1` (stereo unspecified), for which the INHIBITION is 3.48%.

Regarding `Cc1ccc(C(=O)N(C)CC(=O)Nc2cccc(C)n2)cn1`, the INHIBITION was 16.8%.

In the case of `O=C(COc1ccc(F)cc1)N1CCO[C@H]2[C@@H](OCC3CC3)CC[C@@H]21`, the INHIBITION was 59.3%.

Consider `Cc1ccc2c(c1)C1(CCNCC1)CC2NC1CC1` (stereo unspecified), for which the INHIBITION amounted to 67.5%.
